Assay [1] relates to XIP peptide (Xip251-270) binding. Description: XIP fragment 251-270 binding compounds – biochemical, small-molecule microarray, fluorescence 635/667 nm, 0.1 µg/mL protein, primary screen (AID 1182). Conditions: fluorescent protein binding, 635 nm, higher = more signal, called active from +8 up or from −8 down.
A further assay relates to XIP peptide (Xip251-270). Description: compounds binding XIP fragment 251-270 – biochemical, small-molecule microarray, fluorescence 635/667 nm, 0.5 µg/mL protein, primary screen (AID 1183). The note with it: fluorescence 635 nm, higher = more signal.
Assay [2] is described as follows: blood-stage malaria parasite viability loss – strain 3D7, DAPI fluorescence, 100 nL, primary screen (AID 1184).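 Note: parasites grown inside human red blood cells in medium with human serum.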 The note with it: P. falciparum 3D7 growth, 3 d, higher = more signal.
For assay [3], the target named is Homeobox protein Hox-A13 (Mus musculus) (UniProt Q62424). Description: disruptors of Hoxa13 oligonucleotide interaction – biochemical, fluorescence polarization, labeled oligonucleotide, primary screen (AID 1185). Conditions: Hoxa13:DNA binding, 15 min, higher = more signal, called active from +8 up or from −8 down.
Sequence of Homeobox protein Hox-A13 (Mus musculus) (Q62424 whole entry, looked up): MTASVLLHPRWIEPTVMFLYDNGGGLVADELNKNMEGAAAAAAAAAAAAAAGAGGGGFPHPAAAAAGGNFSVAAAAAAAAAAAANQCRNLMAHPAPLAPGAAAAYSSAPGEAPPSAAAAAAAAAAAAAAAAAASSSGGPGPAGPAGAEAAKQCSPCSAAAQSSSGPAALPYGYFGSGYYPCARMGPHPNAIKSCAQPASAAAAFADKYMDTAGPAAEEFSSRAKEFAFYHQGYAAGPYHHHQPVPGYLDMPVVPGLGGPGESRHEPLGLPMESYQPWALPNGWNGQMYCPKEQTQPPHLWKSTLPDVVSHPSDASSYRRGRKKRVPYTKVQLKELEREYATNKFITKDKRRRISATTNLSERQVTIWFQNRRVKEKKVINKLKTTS
A short description of assay [4]: blockers of DNA damage checkpoint Chk1 activation – imaging, HeLa, hydroxyurea, phospho-Chk1 antibody, percent positive cells, primary screen (AID 1186). The note with it: hydroxyurea-induced phospho-Chk1 immunofluorescence imaging, higher = more signal.
Assay [5] can be described thus: blockers of DNA damage checkpoint Chk1 activation – imaging, HeLa, hydroxyurea, phospho-Chk1 nuclear intensity, primary screen (AID 1187). The note with it: hydroxyurea-induced phospho-Chk1 immunofluorescence imaging, higher = more signal.

The values that follow come from PubChem BioAssay.

Activity calls are given as the source filed them. Unless noted, the rule behind the calls is not given here.

In the case of `CC(C)C[C@@H]1NC(=O)[C@@H]2C[C@H](C(=O)NCCCCCN)[C@H](c3ccc(O)cc3)N2C1=O`, the figures for the composite z-score (in assay [1]; with XIP peptide (Xip251-270)) were 0.0938 (inactive) and 0.725, respectively. Further, the z-score was 0.179 in assay [2], -1.88 (inactive) in assay [3], -0.223 (inactive) in assay [4] and 0.0212 (inactive) in assay [5].

In the case of `C=C[C@@H](COC(C)=O)N(C(=O)OC(C)(C)C)S(=O)(=O)c1ccc(Br)cc1`, the composite z-score was 0.805 (inactive) in assay [1] and 0.546 in the assay with XIP peptide (Xip251-270). Further, the z-score is 0.573 in assay [2], -2.35 (inactive) in assay [3], -0.506 (inactive) in assay [4] and -0.474 (inactive) in assay [5].

Turning to `CC1=C[C@@]2(CO)C(=O)[C@]3(CO3)[C@@H]1[C@H]1[C@]2(C)C=C(CO)C(=O)[C@]12CO2`, the results for the composite z-score (in assay [1]; in the assay with XIP peptide (Xip251-270)) were 0.188 (inactive) and 0.454, respectively. Moreover, the z-score was -1.27 in assay [2], -4.58 (inactive) in assay [3], -0.441 (inactive) in assay [4] and -0.35 (inactive) in assay [5].

Take `CN1C(=O)C2C=CC(C(O)C#Cc3ccccc3)N(Nc3ccccc3)C2C1=O` (stereo unspecified): the composite z-score is 0.783 (inactive) in assay [1] and 0.794 in the assay on XIP peptide (Xip251-270). In addition, the z-score is -0.351 in assay [2], -4.25 (inactive) in assay [3], -0.0435 (inactive) in assay [4] and 0.113 (inactive) in assay [5].

Consider `CN(C)CCCCNC(=O)[C@@H]1C[C@@H]2C(=O)N[C@@H](Cc3ccccc3)C(=O)N2[C@@H]1c1cccc(OCCO)c1`, for which the composite z-score in assay [1] is 0.096 (inactive); in the assay with XIP peptide (Xip251-270) it was 0.762. For the same compound, the z-score is 0.0546 in assay [2], -3.94 (inactive) in assay [3], -1.08 (inactive) in assay [4] and -0.295 (inactive) in assay [5].

`O=C(NCc1ccccc1)[C@@H]1c2ccccc2C(=O)N(Cc2ccccc2C(F)(F)F)[C@H]1c1ccc(CO)cc1`: the results for the composite z-score (in assay [1]; with XIP peptide (Xip251-270)) were 0.55 (inactive) and 0.545, respectively. Also, the z-score in assay [2] is 0.0452; in assay [3], -3.17 (inactive); in assay [4] it was -0.496 (inactive); in assay [5], -0.841 (inactive).

As for `C=C(C)c1cc2c(c(CCCCCC)n1)[Si](C(C)C)(C(C)C)OC2`, the figures for the composite z-score (in assay [1]; in the assay with XIP peptide (Xip251-270)) were -0.525 (inactive) and -0.115, respectively. The z-score in assay [2] is -0.631; in assay [3], -1.76 (inactive); in assay [4], 0.213 (inactive); in assay [5], 1.53 (inactive).

As for `C=CC[C@]1(C(=O)O)COC(c2ccc(OCCCO)cc2)=N1`, the composite z-score is 0.324 (inactive) in assay [1] and 0.614 in the assay with XIP peptide (Xip251-270). Further, the z-score in assay [2] is -0.12; in assay [3], -0.685 (inactive); in assay [4], -0.173 (inactive); in assay [5] it was -0.315 (inactive).

For `CC(C)[Si](C#C[Si](C(C)C)(C(C)C)C(C)C)(O[C@H](C)c1cn([C@H](CO)Cc2ccccc2)nn1)C(C)C`, the composite z-score was 0.183 (inactive) in assay [1] and 0.348 with XIP peptide (Xip251-270). Moreover, the z-score is 0.67 in assay [2], -0.249 (inactive) in assay [3], -0.258 (inactive) in assay [4] and -0.36 (inactive) in assay [5].

Regarding `Cc1ccccc1C(O)C1C=CC2C(=O)N(C)C(=O)C2N1N(c1ccccc1)c1ccccc1` (stereo unspecified), the composite z-score in assay [1] is -0.0728 (inactive); in the assay with XIP peptide (Xip251-270), 0.649. For the same compound, the z-score is 0.548 in assay [2], -1.17 (inactive) in assay [3], -0.274 (inactive) in assay [4] and -0.168 (inactive) in assay [5].

For the compound `C[C@@H]1NC(=O)[C@@]23C(=O)N[C@@H](Cc4ccccc4)C2[C@H](C)[C@@]2(C)O[C@H]2C3/C=C/C/C=C\CNC(=O)[C@@H]2CCCN2C1=O` (stereo partly specified), the composite z-score in assay [1] is -0.85 (inactive); in the assay with XIP peptide (Xip251-270), -0.103. Also, the z-score was 0.934 in assay [2], -3.68 (inactive) in assay [3], -0.0354 (inactive) in assay [4] and 0.186 (inactive) in assay [5].

For the compound `COC(=O)Cn1c(C(=O)N(C)C)cc2c1C[C@H]1CN(C(=O)c3ccccc3)[C@@](Cc3ccc(F)cc3)(C(=O)OC)[C@@H]21`, the values for the composite z-score (in assay [1]; in the assay on XIP peptide (Xip251-270)) were 1.69 (inactive) and -0.196, respectively. In addition, the z-score in assay [2] was -0.0793; in assay [3], -4.28 (inactive); in assay [4], 0.927 (inactive); in assay [5], 1.08 (inactive).

As to `CC(CO)N1C(=O)[C@@H]2[C@H]3C(=O)OCC=C[C@H]3OC23C=CCN(Cc2ccccc2)C(=O)[C@@H]13` (stereo partly specified), the composite z-score in assay [1] was -0.542 (inactive); with XIP peptide (Xip251-270) it was 0.189. Also, the z-score in assay [2] is -0.379; in assay [3], -2.5 (inactive); in assay [4], -0.539 (inactive); in assay [5], -0.113 (inactive).

Regarding `COC(=O)c1c(CC[C@@H](CO)NC(=O)N[C@H](Cn2cc(C3(O)CCCCC3)nn2)C(C)C)oc(C(C)=O)c1C(=O)OC`, the composite z-score in assay [1] was 0.0887 (inactive); in the assay with XIP peptide (Xip251-270), 0.837. The z-score in assay [2] was -2.24; in assay [3], -1.69 (inactive); in assay [4], 0.303 (inactive); in assay [5], 0.608 (inactive).

On to `CO[C@]12C=C(Br)[C@@H](C[C@@H]1c1cccc(C)c1)[C@@]1(CO1)C2=O`, for which the composite z-score was 0.177 (inactive) in assay [1] and 0.179 in the assay on XIP peptide (Xip251-270). Moreover, the z-score in assay [2] is 0.267; in assay [3], -1.7 (inactive); in assay [4] it was -0.545 (inactive); in assay [5], -0.28 (inactive).

For the compound `NCCCCCCNC(=O)[C@@H]1C[C@@H]2C(=O)N[C@@H](CCCCN)C(=O)N2[C@@H]1c1cccc(OCCO)c1`, the values for the composite z-score (in assay [1]; in the assay with XIP peptide (Xip251-270)) were 1.7 (inactive) and 0.832, respectively. Moreover, the z-score was 0.139 in assay [2], -3.22 (inactive) in assay [3], -0.545 (inactive) in assay [4] and -0.269 (inactive) in assay [5].
